Assay results as given in the supplement of paper PMC4022240.
± gives the standard deviation.

Tests used:
Assay in all cases: peptide microarray binding signal (635 nm), min-max normalized on array (fraction of array maximum); higher = stronger binding
[1] = biological target: T1, HaloTag-ATRX ADD domain (163-292)
T1 chain: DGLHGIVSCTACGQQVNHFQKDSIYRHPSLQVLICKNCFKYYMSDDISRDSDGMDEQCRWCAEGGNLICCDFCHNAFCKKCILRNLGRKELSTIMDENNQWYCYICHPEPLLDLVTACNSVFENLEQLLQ
Outline: (§1)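 For each library, binding signal was taken as the triplicate-spot mean intensity and then min-max scaled. Spots of histone 13-mer peptide–cellulose conjugates on nitrocellulose, printed in triplicate with a Cy3 tracer, were probed for 1 h at 4°C with either biotin-labelled HaloTag reader fusions (10 nM to 1 μM) and streptavidin-Alexa Fluor 647 or rabbit histone antibodies (1:10,000 to 1:2,000) and anti-rabbit Alexa 647. Readout at 635 nm came from an Axon GenePix 4000B.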

[2] = biological target: HaloTag-ING2 PHD (mouse Ing2 200-280)
Outline: as §1

[3] = biological target: anti-H3K4me3 antibody ab8580
Outline: as §1

[4] = biological target: anti-H3K9me3 antibody ab8898
Outline: as §1

[5] = peptide region: H4 38-50, peptide modifications: H4R45me2s, binder concentration: 1:2,000 dilution
[6] = peptide region: H4 38-50, peptide modifications: H4R45me2s, binder concentration: 1:10,000 dilution
[7] = peptide region: H4 53-65, binder concentration: 1:2,000 dilution
[8] = peptide region: H4 53-65, binder concentration: 1:10,000 dilution
[9] = peptide region: H4 53-65, peptide modifications: H4K59me1, binder concentration: 1:2,000 dilution
[10] = peptide region: H4 53-65, peptide modifications: H4K59me1, binder concentration: 1:10,000 dilution
[11] = peptide region: H4 38-50, peptide modifications: H4R45me2a, binder concentration: 1:2,000 dilution
[12] = peptide region: H4 38-50, peptide modifications: H4R45me2a, binder concentration: 1:10,000 dilution
[13] = peptide region: H4 53-65, peptide modifications: H4K59me3, binder concentration: 1:2,000 dilution
[14] = peptide region: H4 53-65, peptide modifications: H4K59me3, binder concentration: 1:10,000 dilution
[15] = peptide region: Unmod H1 variant, binder concentration: 50 nM
[16] = peptide region: Unmod H1 variant, binder concentration: 500 nM
[17] = peptide region: Unmod H1 variant, binder concentration: 10 nM
[18] = peptide region: Unmod H1 variant, binder concentration: 100 nM
[19] = peptide region: Unmod H1 variant, binder concentration: 1:2,000 dilution
[20] = peptide region: Unmod H1 variant, binder concentration: 1:10,000 dilution
[21] = peptide region: H4 38-50, peptide modifications: H4R45cit, binder concentration: 1:2,000 dilution
[22] = peptide region: H4 38-50, peptide modifications: H4R45cit, binder concentration: 1:10,000 dilution
[23] = peptide region: H4 53-65, peptide modifications: H4K59me2, binder concentration: 1:2,000 dilution
[24] = peptide region: H4 53-65, peptide modifications: H4K59me2, binder concentration: 1:10,000 dilution

Binder: ARRGGVKRISGLI [H4 38-50 A R R G G V K Rme2s I S G L I]
- peptide microarray binding signal ([1]; peptide region: H4 38-50, peptide modifications: H4R45me2s, binder concentration: 50 nM): 0.0042 ± 0.00012
- peptide microarray binding signal ([1]; peptide region: H4 38-50, peptide modifications: H4R45me2s, binder concentration: 500 nM): 0.00971 ± 0.0016
- peptide microarray binding signal ([2]; peptide region: H4 38-50, peptide modifications: H4R45me2s, binder concentration: 10 nM): 0.0212 ± 0.0027
- peptide microarray binding signal ([2]; peptide region: H4 38-50, peptide modifications: H4R45me2s, binder concentration: 100 nM): 0.0349 ± 0.0095
- peptide microarray binding signal [3, 5]: 0.00542 ± 0.0019
- peptide microarray binding signal [3, 6]: 0.00702 ± 0.0012
- peptide microarray binding signal [4, 5]: 0.00222 ± 0.0001
- peptide microarray binding signal [4, 6]: 0.00173 ± 4.4e-05

Binder: ETRGVLKVFLENV [H4 53-65 E T R G V L K V F L E N V]
- peptide microarray binding signal ([1]; peptide region: H4 53-65, binder concentration: 50 nM): 0.00282 ± 3.2e-05
- peptide microarray binding signal ([1]; peptide region: H4 53-65, binder concentration: 500 nM): 0.003334 ± 2.5e-05
- peptide microarray binding signal ([2]; peptide region: H4 53-65, binder concentration: 10 nM): 0.00639 ± 0.00028
- peptide microarray binding signal ([2]; peptide region: H4 53-65, binder concentration: 100 nM): 0.00461 ± 7.6e-05
- peptide microarray binding signal [3, 7]: 0.00121 ± 3.5e-05
- peptide microarray binding signal [3, 8]: 0.00188 ± 3.5e-05
- peptide microarray binding signal [4, 7]: 0.00068 ± 1e-05
- peptide microarray binding signal [4, 8]: 0.001211 ± 1.2e-05

Binder: ETRGVLKVFLENV [H4 53-65 E T R G V L Kme V F L E N V]
- peptide microarray binding signal ([1]; peptide region: H4 53-65, peptide modifications: H4K59me1, binder concentration: 50 nM): 0.00605 ± 0.00068
- peptide microarray binding signal ([1]; peptide region: H4 53-65, peptide modifications: H4K59me1, binder concentration: 500 nM): 0.00795 ± 0.00042
- peptide microarray binding signal ([2]; peptide region: H4 53-65, peptide modifications: H4K59me1, binder concentration: 10 nM): 0.00847 ± 0.001
- peptide microarray binding signal ([2]; peptide region: H4 53-65, peptide modifications: H4K59me1, binder concentration: 100 nM): 0.0164 ± 0.0049
- peptide microarray binding signal [3, 9]: 0.00213 ± 0.00025
- peptide microarray binding signal [3, 10]: 0.00314 ± 0.00021
- peptide microarray binding signal [4, 9]: 0.00166 ± 0.00016
- peptide microarray binding signal [4, 10]: 0.00231 ± 8.4e-05

Binder: ARRGGVKRISGLI [H4 38-50 A R R G G V K Rme2a I S G L I]
- peptide microarray binding signal ([1]; peptide region: H4 38-50, peptide modifications: H4R45me2a, binder concentration: 50 nM): 0.00589 ± 0.00093
- peptide microarray binding signal ([1]; peptide region: H4 38-50, peptide modifications: H4R45me2a, binder concentration: 500 nM): 0.0275 ± 0.023
- peptide microarray binding signal ([2]; peptide region: H4 38-50, peptide modifications: H4R45me2a, binder concentration: 10 nM): 0.0152 ± 0.0026
- peptide microarray binding signal ([2]; peptide region: H4 38-50, peptide modifications: H4R45me2a, binder concentration: 100 nM): 0.024 ± 0.0022
- peptide microarray binding signal [3, 11]: 0.00185 ± 3.4e-05
- peptide microarray binding signal [3, 12]: 0.00468 ± 0.0014
- peptide microarray binding signal [4, 11]: 0.00134 ± 0.00014
- peptide microarray binding signal [4, 12]: 0.00144 ± 7.5e-05

Binder: ETRGVLKVFLENV [H4 53-65 E T R G V L Kme3 V F L E N V]
- peptide microarray binding signal ([1]; peptide region: H4 53-65, peptide modifications: H4K59me3, binder concentration: 50 nM): 0.00755 ± 0.00027
- peptide microarray binding signal ([1]; peptide region: H4 53-65, peptide modifications: H4K59me3, binder concentration: 500 nM): 0.00719 ± 0.00011
- peptide microarray binding signal ([2]; peptide region: H4 53-65, peptide modifications: H4K59me3, binder concentration: 10 nM): 0.0074 ± 5.7e-05
- peptide microarray binding signal ([2]; peptide region: H4 53-65, peptide modifications: H4K59me3, binder concentration: 100 nM): 0.006945 ± 4.9e-05
- peptide microarray binding signal [3, 13]: 0.00549 ± 0.00064
- peptide microarray binding signal [3, 14]: 0.00616 ± 0.00023
- peptide microarray binding signal [4, 13]: 0.017 ± 0.0023
- peptide microarray binding signal [4, 14]: 0.0133 ± 0.00048

Binder: RLVTTGVLKQTKG [Unmod H1 variant R L V T T G V L K Q T K G]
- peptide microarray binding signal [1, 15]: 0.0191 ± 0.00044
- peptide microarray binding signal [1, 16]: 0.035 ± 0.0031
- peptide microarray binding signal [2, 17]: 0.0205 ± 0.0038
- peptide microarray binding signal [2, 18]: 0.0395 ± 0.0068
- peptide microarray binding signal [3, 19]: 0.00321 ± 0.00047
- peptide microarray binding signal [3, 20]: 0.00348 ± 4.9e-05
- peptide microarray binding signal [4, 19]: 0.00151 ± 8.2e-05
- peptide microarray binding signal [4, 20]: 0.001903 ± 1.8e-05

Binder: ARRGGVKRISGLI [H4 38-50 A R R G G V K Rcit I S G L I]
- peptide microarray binding signal ([1]; peptide region: H4 38-50, peptide modifications: H4R45cit, binder concentration: 50 nM): 0.00395 ± 6.8e-05
- peptide microarray binding signal ([1]; peptide region: H4 38-50, peptide modifications: H4R45cit, binder concentration: 500 nM): 0.00619 ± 7.4e-05
- peptide microarray binding signal ([2]; peptide region: H4 38-50, peptide modifications: H4R45cit, binder concentration: 10 nM): 0.00561 ± 4.7e-05
- peptide microarray binding signal ([2]; peptide region: H4 38-50, peptide modifications: H4R45cit, binder concentration: 100 nM): 0.0163 ± 0.003
- peptide microarray binding signal [3, 21]: 0.012 ± 0.0055
- peptide microarray binding signal [3, 22]: 0.00976 ± 0.00034
- peptide microarray binding signal [4, 21]: 0.00521 ± 0.00036
- peptide microarray binding signal [4, 22]: 0.00271 ± 7.1e-05

Binder: ETRGVLKVFLENV [H4 53-65 E T R G V L Kme2 V F L E N V]
- peptide microarray binding signal ([1]; peptide region: H4 53-65, peptide modifications: H4K59me2, binder concentration: 50 nM): 0.00674 ± 0.0001
- peptide microarray binding signal ([1]; peptide region: H4 53-65, peptide modifications: H4K59me2, binder concentration: 500 nM): 0.00752 ± 0.00054
- peptide microarray binding signal ([2]; peptide region: H4 53-65, peptide modifications: H4K59me2, binder concentration: 10 nM): 0.0113 ± 0.00022
- peptide microarray binding signal ([2]; peptide region: H4 53-65, peptide modifications: H4K59me2, binder concentration: 100 nM): 0.00758 ± 0.0001
- peptide microarray binding signal [3, 23]: 0.00177 ± 0.00011
- peptide microarray binding signal [3, 24]: 0.00394 ± 0.0003
- peptide microarray binding signal [4, 23]: 0.00122 ± 2.8e-05
- peptide microarray binding signal [4, 24]: 0.003113 ± 2.6e-05

Binder: DSQIKLSIKRLVT [Unmod H1 variant D S Q I K L S I K R L V T]
- peptide microarray binding signal [1, 15]: 0.0155 ± 0.00047
- peptide microarray binding signal [1, 16]: 0.0281 ± 0.00085
- peptide microarray binding signal [2, 17]: 0.003819 ± 3.5e-05
- peptide microarray binding signal [2, 18]: 0.00801 ± 0.00074
- peptide microarray binding signal [3, 19]: 0.000623 ± 3.1e-05
- peptide microarray binding signal [3, 20]: 0.00137 ± 1.3e-05
- peptide microarray binding signal [4, 19]: 0.000513 ± 9.7e-06
- peptide microarray binding signal [4, 20]: 0.00127 ± 2.5e-05

Binder: SFRLAKSDEPKKS [Unmod H1 variant S F R L A K S D E P K K S]
- peptide microarray binding signal [1, 15]: 0.0196 ± 0.0052
- peptide microarray binding signal [1, 16]: 0.0223 ± 0.001
- peptide microarray binding signal [2, 17]: 0.00448 ± 0.00019
- peptide microarray binding signal [2, 18]: 0.0192 ± 0.0084
- peptide microarray binding signal [3, 19]: 0.001 ± 0.00013
- peptide microarray binding signal [3, 20]: 0.00154 ± 9.8e-05
- peptide microarray binding signal [4, 19]: 0.000785 ± 0.00015
- peptide microarray binding signal [4, 20]: 0.000923 ± 9.6e-06
